Outcome and AC50 data for 19 compounds are collected here from PubChem BioAssay (EPA / NIEHS).

Activity calls are given as the source filed them. Rule for the calls: active = hit-call score of the fitted dose curve at least 0.9, where 1 is the maximum; inactive = score below 0.9.

Usually AC50 stands for the concentration giving half of the maximal activity seen.

Read-out in the experiment: Tissue Factor, F3 (gene 2152)
The experiment is described as follows: BSK_CASM3C_TissueFactor: BioMAP Diversity Plus: CASM3C Assay for Tissue Factor Biomarker Activity (AID 2283052).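 Note: cell surface tissue factor protein level read by ELISA.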 Conditions: primary human coronary artery smooth muscle cells; actives raise or lower the signal.
For the compound `CC(C)CC(C)O` (centres undefined), the outcome was inactive. `CCN(CC)C(=S)SSC(=S)N(CC)CC`: the AC50 is 20 µM (active). In the case of `FC(F)C(F)(F)COCC1CO1` (centres undefined), the outcome was inactive. On the same count and under the same terms, the same measure for `OCCC(F)(F)C(F)(F)C(F)(F)C(F)(F)F`: “inactive”. Take `CCCCN1C(=O)[C@@H]([C@H](O)C2CCCCC2)NC(=O)C12CCN(Cc1ccc(Oc3ccc(C(=O)O)cc3)cc1)CC2`: the outcome was inactive.

`NC(=O)N1c2ccccc2C=Cc2ccccc21`: the result was inactive. On the same count and under the same terms, the same measure for `CC(C)c1nnc2ccc(-c3ocnc3-c3cc(F)ccc3F)cn12`: “inactive”; for `O=S(=O)(O)CCC(F)(F)C(F)(F)C(F)(F)C(F)(F)C(F)(F)C(F)(F)F`: “inactive”. Still for that read-out and setting: the same measure for `FC(F)=C(F)C(F)(F)C(F)(F)C(F)(F)C(F)(F)C(F)(F)C(F)(F)F`: “inactive”; for `Cc1ccc(S(=O)(=O)NC(=O)NN2CCCCCC2)cc1`: “inactive”.

For the compound `NC(N)=O`, the outcome was inactive. The same measure, in the same setting: the same measure for `CC[C@H](C)C(=O)O[C@H]1C[C@H](O)C=C2C=C[C@H](C)[C@H](CC[C@@H](O)C[C@@H](O)CC(=O)O)[C@H]21`: “inactive”; for `CCCCCCCCN(C)C`: “inactive”; for `FC(F)(F)C(F)(F)C(F)(F)C(F)(F)C(F)(F)C(F)(F)I`: “inactive”. Same read-out and setting: the same measure for `O=S(=O)(O)c1ccc(N=Nc2c(O)ccc3cc(S(=O)(=O)O)ccc23)cc1`: “inactive”; for `CCCCCCOC(=O)CC(CC(=O)OCCCCCC)(OC(=O)CCC)C(=O)OCCCCCC`: “inactive”; for `c1ccc2ncccc2c1`: “inactive”.

For `OC[C@H]1O[C@@](CO)(O[C@H]2O[C@H](CO)[C@@H](O)[C@H](O)[C@H]2O)[C@@H](O)[C@@H]1O`, the result was inactive. Same read-out and setting: the same measure for `C[C@@H](Oc1ccc(CNC(=O)c2cccnc2Oc2ccc3c(c2)OCO3)c(F)c1)C(=O)O`: “inactive”.
